SENP8 block-1: SENP8 protease inhibitors, primary screen, biochemical, luminescence; purified SENP8, Z-RLRGG-aminoluciferin cleavage; inhibition, % at 10 µM; actives 1.2% (n = 330,000); AID 2540, 2010; in the data active = inhibition above about 50%
TRAIL sens C8: viability loss with TRAIL in NB7+C8 cells, primary screen, TRAIL sensitizer project, cell-based, ATPlite luminescence; actives 1% (n = 360,000); inhibition (viability loss, TRAIL sensitization), % at 10 µM;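 active = compounds causing at least 50% loss of cell viability in the single-dose screen, relative to plate controls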
SENP7 block: SENP7 protease inhibitors, primary screen, biochemical, luminescence, uHTS; Sentrin-specific protease 7 (Homo sapiens), Q9BQF6; recombinant SENP7, Z-RLRGG-aminoluciferin luminescence, 40 min; inhibition, % at 5 µM; actives 1.5% (n = 330,000); AID 434973, 2010;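 active = inhibition above about 50% at the single test dose, limit read from the data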;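 also: plate controls were DMSO with enzyme for no effect and no enzyme buffer wells for full effect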
PPC-1+TRAIL kill: compounds killing PPC-1 cancer cells with TRAIL present, primary screen, TRAIL potentiator project, ATPLite luminescence, uHTS | PPC-1 cells + TRAIL, ATPLite viability luminescence | actives 0.41% (n = 220,000) | AID 1443, 2008 | cell killing (% activity), % at 4 µM or 5 µM;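 active = cell killing above 50% in the first pass at 4 µM, then a duplicate retest at 5 µM averaging 50% or more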;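 also: plate controls were cells with TRAIL plus DMSO for no effect and medium-only wells lacking cells for full effect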
SENP8 block-2: human SENP8 protease inhibitors, primary screen, biochemical, fluorescence, Nedd8 protein substrate, uHTS. inhibition, % at 20 µM. recombinant SENP8. Sentrin-specific protease 8 (Homo sapiens), Q96LD8. AID 602440, 2012. actives 0.64% (n = 360,000); in the data active = inhibition mostly above about 40%, no sharp cut-off; inactive = mostly below about 27%
SENP6 block: SENP6 protease inhibitors, primary screen, biochemical, luminescence, uHTS. Sentrin-specific protease 6 (Homo sapiens), Q9GZR1. Recombinant SENP6 catalytic domain, aminoluciferin luminescence. inhibition, % at 10 µM. actives 1.8% (n = 330,000);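 active = inhibition above about 50% at the single tested dose, limit read from the data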;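 also: plate controls were DMSO wells with enzyme for no effect and DMSO wells lacking enzyme for full effect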
Target sequence (Q9GZR1 628-1112 limits assumed): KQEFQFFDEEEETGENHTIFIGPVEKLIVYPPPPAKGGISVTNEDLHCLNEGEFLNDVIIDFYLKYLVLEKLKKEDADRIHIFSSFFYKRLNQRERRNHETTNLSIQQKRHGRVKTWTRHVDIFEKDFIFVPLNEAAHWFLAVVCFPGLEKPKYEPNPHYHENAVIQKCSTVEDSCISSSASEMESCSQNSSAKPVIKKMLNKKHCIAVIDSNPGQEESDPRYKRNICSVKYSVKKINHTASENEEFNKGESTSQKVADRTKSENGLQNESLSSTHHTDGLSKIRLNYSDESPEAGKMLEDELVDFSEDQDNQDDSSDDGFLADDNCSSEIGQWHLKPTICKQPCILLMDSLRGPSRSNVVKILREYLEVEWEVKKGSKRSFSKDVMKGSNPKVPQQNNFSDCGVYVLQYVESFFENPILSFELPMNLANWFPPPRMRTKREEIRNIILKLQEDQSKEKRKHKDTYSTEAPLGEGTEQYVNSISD
SENP8 conf: human SENP8 protease inhibitors, confirmation, biochemical, Nedd8 protein substrate, single concentration; AID 624319, 2012; purified SENP8, Nedd8-AMC/pro-Nedd8 cleavage fluorescence, 30 min; shares compounds with SENP8 block-2; actives 15% (n = 1,400); inhibition, % at 25 µM; in the data active = inhibition mostly above about 39%, no sharp cut-off; inactive = mostly below about 34%
* marks the source's active call; other numbers are inactive results; nt = no result given. This is a sample that favours compounds with a hit; in the whole collection about 3% have one here.

SMILES	SENP8 block-1	TRAIL sens C8	SENP7 block	PPC-1+TRAIL kill	SENP8 block-2	SENP6 block	SENP8 conf
COc1ccc(NC(=O)N(C)C[C@H]2Oc3ccc(NS(=O)(=O)c4ccccc4)cc3C(=O)N([C@H](C)CO)C[C@@H]2C)cc1	nt	-17	nt	nt	15	nt	nt
O=C(CN1CCCC1)Nc1ccc(Br)cc1[N+](=O)[O-]	-7	1	-11	nt	26	10	nt
COc1ccc(NC2CCCN(C(=O)c3ccc4[nH]c(C)c(C)c4c3)C2)cc1 (stereo unspecified)	11	-10	0	nt	3	11	nt
CNC(=O)OCc1ncn(-c2ccccc2)c1COC(=O)NC	nt	-5	nt	nt	11	nt	nt
O=C(c1cccc(S(=O)(=O)N2CCCC2)c1)N1CCN(S(=O)(=O)c2cccc(Cl)c2)CC1	nt	3	nt	nt	-6	nt	nt
O=C(CCO)c1ccc(O)cc1	7	4	-5	-2	44*	-3	10
Cc1[nH]c2ccccc2c1/C=N\NC(=O)CNc1ccc2c(c1)OCO2	5	1	-2	6	28	8	nt
Cc1ccc(S(=O)(=O)N2CCOCC2)cc1C(=O)OCC(=O)N1CCc2ccccc2C1	nt	15	nt	42	51*	nt	37
CCN(CC)C(=O)Oc1ccc2c(=O)c(-c3ccc(OC)cc3)coc2c1	-11	22	1	-2	-13	-4	nt
O=C(CNc1ccc2c(c1)OCO2)N/N=C\c1ccccc1Cl	3	0	6	24	61*	7	15
O=C1C2CCCCC2C(=O)N1c1ccc(NC2CCN(Cc3ccccc3)CC2)c([N+](=O)[O-])c1 (stereo unspecified)	-6	-7	11	-4	44*	-10	25
COc1ccc2c(c1)C(=O)N(c1ccccc1OC)C(=O)C2	-1	-14	-17	34	69*	-3	38*
CCOc1ccc(N2Nc3n[nH]c(N)c3N2)cc1	-18	-7	-1	-1	49*	16	35
Cc1cc(=O)n(-c2ccc(O)cc2)[nH]1	-7	-1	6	8	79*	-7	38*
CC1=CC(=C(C#N)c2nc3ccccc3s2)C=C(C)N1Cc1ccco1	16	1	2	1	59*	38	18
COc1ccccc1COC(=O)C(NC(=O)c1ccc(C)cc1)C(C)C (stereo unspecified)	-3	2	0	nt	5	7	nt
O=[N+]([O-])c1cc(C(F)(F)F)cc([N+](=O)[O-])c1N1CCN(S(=O)(=O)c2ccccc2)CC1	-4	0	0	2	40*	-6	10
CC(OC(=O)c1ccc(Br)o1)C(=O)Nc1ccc2c(c1)OCCO2 (stereo unspecified)	-3	-11	10	nt	4	0	nt
CC(C)OC(=O)N(C)C[C@H]1OCc2cn(nn2)CCCC(=O)N([C@H](C)CO)C[C@@H]1C	nt	-3	nt	nt	4	nt	nt
CC1CCCCC12NC(=O)N(CC(=O)Nc1nccs1)C2=O (stereo unspecified)	-13	-9	-5	nt	8	-1	nt
CC(=O)Nc1ccc(N=c2cc([N+](=O)[O-])cc(Cl)n2O)cc1	16	4	18	nt	51*	2	28
O=C(Nc1nccs1)C1CCCCN1S(=O)(=O)c1ccccc1 (stereo unspecified)	1	6	-6	22	45*	14	-1
CC(C)(C)NC(=O)Nc1ccccc1C(N)=O	-6	-3	-1	24	-33	0	nt
O=C(NNC(=S)Nc1ccc(F)cc1F)c1ccco1	3	-11	18	nt	-4	5	nt
C/C(=C\C(=O)c1ccc(Br)cc1)Nc1cccc(Cl)c1	-13	16	-2	nt	40*	5	-12
CCCCOc1ccc(CN2CCSCC2)cc1	-10	11	-8	nt	10	-15	nt
